SENP7 block – blocks the human protease SENP7 | recombinant SENP7, Z-RLRGG-aminoluciferin luminescence, 40 min | inhibition, % at 5 µM | 330,000 compounds, 1.5% hits;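 active means inhibition above about 50% at the single test dose, limit read from the data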
SENP8 block-1 – SENP8 protease inhibition | Q96LD8 | purified SENP8, Z-RLRGG-aminoluciferin cleavage, luminescence | inhibition, % at 10 µM | 330,000 compounds, 1.2% hits | AID 2540; in the data active means inhibition above about 50%
Target sequence (Q96LD8 whole entry, looked up): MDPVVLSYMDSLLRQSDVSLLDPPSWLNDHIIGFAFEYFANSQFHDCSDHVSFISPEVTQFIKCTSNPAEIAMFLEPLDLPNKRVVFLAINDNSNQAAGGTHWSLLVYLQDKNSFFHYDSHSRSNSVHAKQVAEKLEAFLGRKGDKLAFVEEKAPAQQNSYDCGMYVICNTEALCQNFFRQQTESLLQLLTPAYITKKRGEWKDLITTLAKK
C8 TRAIL sens – caspase-8 TRAIL sensitization | NB7+C8 cells + TRAIL, ATPlite viability luminescence | inhibition (viability loss, TRAIL sensitization), % at 10 µM | 360,000 compounds, 1% hits;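 active means compounds causing at least 50% loss of cell viability in the single-dose screen, relative to plate controls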
SENP8 block-2 – inhibitors of human SENP8 protease; Q96LD8; recombinant SENP8, Nedd8 substrate fluorescence; inhibition, % at 20 µM; 360,000 compounds, 0.64% hits; AID 602440; in the data active means inhibition mostly above about 40%, no sharp cut-off; inactive means mostly below about 27%
SENP6 inh – inhibitors of human SENP6 protease; Recombinant SENP6 catalytic domain, aminoluciferin luminescence; 330,000 compounds, 1.8% hits; inhibition, % at 10 µM; Q9GZR1; AID 2599;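 active means inhibition above about 50% at the single tested dose, limit read from the data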
PPC-1+TRAIL kill – PPC-1 cancer cell killing with TRAIL present | AID 1443 | PPC-1 cells + TRAIL, ATPLite viability luminescence | cell killing (% activity), % at 4 µM or 5 µM | 220,000 compounds, 0.41% hits;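 active means cell killing above 50% in the first pass at 4 µM, then a duplicate retest at 5 µM averaging 50% or more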
PPC-1 tox – kills PPC-1 cells | 1,200 compounds, 50% hits | cytotoxicity, % at 5 µM | PPC-1 viability, ATPlite luminescence, overnight | shares compounds with PPC-1+TRAIL kill;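 active means reconfirmed compounds whose average cytotoxicity reaches 50% or more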
SENP8 confirm – confirmation of human SENP8 protease inhibitors | 6,200 compounds, 40% hits | shares compounds with SENP7 block | Recombinant SENP8, Z-RLRGG-aminoluciferin luminescence, 60 min | inhibition, % at 12.5 µM;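 active means mean inhibition across replicates above about 50%, limit read from the data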
SENP6 confirm – confirmation of human SENP6 protease inhibitors. inhibition, % at 12.5 µM. shares compounds with SENP7 block. recombinant SENP6, Z-RLRGG-aminoluciferin luminescence. 6,200 compounds, 58% hits
SENP7 conf – confirmation of human SENP7 protease inhibitors. inhibition, % at 12.5 µM. recombinant SENP7, Z-RLRGG-aminoluciferin luminescence, 40 min. 6,200 compounds, 69% hits. shares compounds with SENP7 block
Casp3 select – inhibits human caspase-3 in SENP selectivity test. shares compounds with SENP7 block. purified caspase-3, Z-DEVD-aminoluciferin luminescence, 60 min. inhibition, % at 12.5 µM. 6,200 compounds, 60% hits;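 active means mean inhibition above about 50%, limit read from the data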
Target sequence (P42574 28-227 limits assumed): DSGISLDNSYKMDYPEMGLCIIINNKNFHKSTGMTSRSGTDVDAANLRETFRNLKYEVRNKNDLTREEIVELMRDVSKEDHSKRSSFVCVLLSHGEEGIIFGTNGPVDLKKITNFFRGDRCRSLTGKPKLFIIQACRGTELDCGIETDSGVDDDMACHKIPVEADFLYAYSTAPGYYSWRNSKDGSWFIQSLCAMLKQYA
Luc interf – interferes with luciferase luminescence in SENP counter-screen; shares compounds with SENP7 block; Pre-incubated SENP8/Z-RLRGG-aminoluciferin, luciferase luminescence interference; AID 488919; inhibition, % at 12.5 µM; 6,200 compounds, 39% hits;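 active means mean inhibition above about 50% when retested at one dose, limit read from the data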
Of the large screens only hits and unclear results are named; the others gave an inactive call (follow-up assays come after a bar, where shown). The list is not random: actives were taken first. Their share in the collection is about 3%.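 How the source made its calls, unless noted: active means mean inhibition above about 50% in the one-dose retest (limit read from the data); inactive means the rest.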

CC(=O)Oc1ccc(/C=C2/CCc3ccccc3C2=O)cc1	SENP7 block 96.5, SENP8 block-1 95.3, C8 TRAIL sens 76.3, SENP6 inh 96.8 | PPC-1 tox inactive | SENP8 confirm 96.0 | SENP6 confirm 99.7 | SENP7 conf 101.7 | Casp3 select 94.2 | Luc interf 98.3
C[C@H](CO)N1C[C@H](C)[C@@H](CN(C)S(=O)(=O)c2ccccc2)Oc2c(NS(=O)(=O)c3ccccc3)cccc2C1=O	none (no result: PPC-1+TRAIL kill)
CC(C)c1nc(NCC2CCCO2)c(C#N)c2c1COC(C)(C)C2 (configuration not stated)	none | PPC-1 tox inactive
COCCN1C(=O)Cc2c1nc(N)c1c(N)nc(N3CCN(c4ccc(F)cc4)CC3)c(C#N)c21	none
O=C(Nc1ccccc1)Nc1cc(OCC(F)(F)F)cc(OCC(F)(F)F)c1	none (no result: SENP7 block, SENP8 block-1, SENP6 inh) | PPC-1 tox inactive
COc1ccc(CCCc2nc3ccccc3[nH]2)cc1	none
COc1ccc(-c2cn3cc(C)ccc3n2)cc1F	SENP7 block 78.3, SENP8 block-1 69.3, C8 TRAIL sens 72.8, SENP6 inh 76.5, PPC-1+TRAIL kill 74.0 | PPC-1 tox 74.4 | SENP8 confirm inactive | SENP6 confirm 73.5 | SENP7 conf 89.9 | Casp3 select 79.6 | Luc interf inactive
Cc1cnc(NC(=O)COc2ccccc2Cl)s1	SENP7 block 92, SENP8 block-1 77, C8 TRAIL sens 77, SENP6 inh 90, PPC-1+TRAIL kill 60 | PPC-1 tox 59 | SENP8 confirm 66 | SENP6 confirm 91 | SENP7 conf 99 | Casp3 select 90 | Luc interf inactive
CC(C)(C)c1ccc(/C=N/NC(=O)c2ccccn2)cc1	SENP7 block 79.3, SENP8 block-1 58.6, C8 TRAIL sens 75.8, PPC-1+TRAIL kill 63.6 | PPC-1 tox 61.2 | SENP8 confirm inactive | SENP6 confirm inactive | SENP7 conf inactive | Casp3 select inactive | Luc interf inactive
Cc1ccc(C(=O)/C=C/Nc2ccccc2C(N)=O)cc1	SENP7 block 90, SENP8 block-1 86, C8 TRAIL sens 90, SENP6 inh 95, PPC-1+TRAIL kill 93 | PPC-1 tox 93 | SENP8 confirm inactive | SENP6 confirm 90 | SENP7 conf 102 | Casp3 select 94 | Luc interf inactive
COc1ccc(-c2cc(=O)c3cc(OC)ccc3[nH]2)cc1	SENP7 block 81, SENP8 block-1 74, C8 TRAIL sens 73, SENP6 inh 84, PPC-1+TRAIL kill 65 | PPC-1 tox 62 | SENP8 confirm inactive | SENP6 confirm 78 | SENP7 conf 96 | Casp3 select 93 | Luc interf inactive
CC1CCN(C(=O)C(C)NCc2ccc(F)cc2)CC1 (configuration not stated)	none (no result: PPC-1+TRAIL kill)
CCOc1ccc(-c2ccc(SC)nn2)cc1	SENP7 block 97, SENP8 block-1 93, C8 TRAIL sens 92, SENP6 inh 98, PPC-1+TRAIL kill 91 | PPC-1 tox 91 | SENP8 confirm 93 | SENP6 confirm 98 | SENP7 conf 102 | Casp3 select 98 | Luc interf inactive
CC(=O)N1c2ccc(S(=O)(=O)N3CCCCC3)cc2CC1C(=O)Nc1ccc(F)cc1C (configuration not stated)	none (no result: PPC-1+TRAIL kill)
CCCOc1ccc2cc(-c3ccccn3)c(=O)oc2c1	SENP7 block 101, SENP8 block-1 96, C8 TRAIL sens 89, SENP6 inh 98, PPC-1+TRAIL kill 79 | PPC-1 tox 80 | SENP8 confirm 81 | SENP6 confirm 85 | SENP7 conf 101 | Casp3 select 88 | Luc interf inactive

Screening data as filed in PubChem BioAssay.
